Results taken from the supplement of paper PMC10477191.
± gives the standard deviation of the averaged measurements.

tested on: Drosophila ezoana antennal basiconic sensillum ab8; experiment: odor-evoked OSN spike response (post minus pre-stimulus); higher = stronger neuronal excitation; settings: odor dilution: 10^-4
Procedure: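 Single sensillum recordings from antennal basiconic sensilla of D. ezoana. A 500 ms pulse of odorant (10^-4 in mineral oil or DMSO) was delivered; the response is the change in action potential frequency between the 1 s pre- and post-stimulus windows (spikes/s).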

SMILES	odor-evoked OSN spike response
CC(C)=O [acetone]	66.9 ± 31 spikes/s
